Experimental data published in PubChem BioAssay (NCI).
Compounds without any hit were thinned out: in the full panel of roughly 83,000, 20% have a hit.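 In brief: 96-well plates, 48 h treatment, single concentration, percent growth endpoint.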 The source made the active and inactive calls. Rule for the calls: active = growth percent below 10; inactive = the rest.

Legend:
Test in all cases: NCI-60 one-dose screen, 48 h (100 = growth as untreated, 0 = no growth, -100 = all killed)
Conditions in all cases: 10 µM unless noted
NCI-H23 lung = test system: NCI-H23 lung
NCI-H226 lung = test system: NCI-H226 lung
NCI-H322M lung = test system: NCI-H322M lung
HOP-62 NSCLC = test system: HOP-62 NSCLC
NCI-H460 lung = test system: NCI-H460 lung
HOP-92 NSCLC = test system: HOP-92 NSCLC
NCI-H522 lung = test system: NCI-H522 lung
A549/ATCC NSCLC = test system: A549/ATCC NSCLC
786-0 renal = test system: 786-0 renal
COLO 205 colon = test system: COLO 205 colon

Measured: growth

CCCCCCCCCCCC[n+]1ccc(CCCCCCCCC)cc1
active: NCI-H23 lung -80.8% | NCI-H226 lung -65.2% | HOP-62 NSCLC -84.8% | NCI-H460 lung -63.6% | HOP-92 NSCLC -55.5% | NCI-H522 lung -33.1% | A549/ATCC NSCLC -44.8% | 786-0 renal -85.1% | COLO 205 colon -76.5%
inactive: NCI-H322M lung 56.1%

COc1cc(OC)c(/C=C/c2c3ccccc3cc[n+]2C)c(OC)c1
inactive: NCI-H23 lung 17.3% | NCI-H226 lung 33.3% | NCI-H322M lung 32.9% | HOP-62 NSCLC 35.3% | NCI-H460 lung 10.8% | HOP-92 NSCLC 36.6% | A549/ATCC NSCLC 14.7% | 786-0 renal 62.8%
active: NCI-H522 lung -19.3% | COLO 205 colon -35.3%

O=C(CCl)N1c2ccccc2Sc2c1ccc1ccccc21
active: NCI-H522 lung -79.2%
inactive: NCI-H23 lung 48.6% | NCI-H226 lung 68.1% | NCI-H322M lung 106% | HOP-62 NSCLC 90.6% | NCI-H460 lung 81.7% | HOP-92 NSCLC 64.6% | A549/ATCC NSCLC 95.2% | 786-0 renal 88.9% | COLO 205 colon 65.7%

CCC(C)C(N)C(=O)NC(CC(N)=O)C(=O)NC(CC(C)C)C(=O)NC(CCCCN)C(=O)NC(C)C(=O)NC(CC(C)C)C(=O)NC(C)C(=O)NC(C)C(=O)NC(CC(C)C)C(=O)NC(C)C(=O)NC(CCCCN)C(=O)NC(CCCCN)C(=O)NC(C(=O)NC(CC(C)C)C(N)=O)C(C)CC (stereo not given)
inactive: NCI-H23 lung 82.1% | NCI-H226 lung 113% | NCI-H322M lung 100% | HOP-62 NSCLC 74.9% | NCI-H460 lung 79.3% | HOP-92 NSCLC 61% | NCI-H522 lung 85.2% | A549/ATCC NSCLC 90.3% | 786-0 renal 68.1% | COLO 205 colon 90%

Cc1cccc2c(N)c3ccccc3nc12
active: NCI-H23 lung -39.6% | NCI-H226 lung -9.22% | NCI-H322M lung -2.56% | HOP-62 NSCLC -7.52% | NCI-H460 lung -17.4% | HOP-92 NSCLC -20.4% | NCI-H522 lung -36% | A549/ATCC NSCLC -68.6% | 786-0 renal -9.45% | COLO 205 colon -48.2%

Nc1ccc(Oc2ccccc2)c(Cl)c1
inactive: NCI-H23 lung 108% | NCI-H226 lung 94.2% | NCI-H322M lung 86.3% | HOP-62 NSCLC 86.6% | NCI-H460 lung 106% | HOP-92 NSCLC 82.6% | NCI-H522 lung 108% | A549/ATCC NSCLC 94.6% | 786-0 renal 84.9% | COLO 205 colon 96.2%

Cc1cc(C(=C2C=CC(=Nc3ccccc3)C=C2)c2ccc(Nc3ccccc3)cc2)ccc1N
active: NCI-H23 lung -32.2% | NCI-H226 lung -84.4% | NCI-H322M lung -34.4% | HOP-62 NSCLC -85.2% | NCI-H460 lung -83.9% | HOP-92 NSCLC -92.9% | NCI-H522 lung -81.3% | A549/ATCC NSCLC -91.9% | 786-0 renal -84.1% | COLO 205 colon -65.1%

O=C(O)c1cc2c(s1)C(=O)c1sccc1C2=O
active: NCI-H23 lung -41.9% | HOP-62 NSCLC -89% | NCI-H522 lung -63.4%
inactive: NCI-H226 lung 103% | NCI-H322M lung 85.9% | NCI-H460 lung 104% | HOP-92 NSCLC 54.4% | A549/ATCC NSCLC 28.7% | 786-0 renal 93.2% | COLO 205 colon 104%

O=Nc1ccc2ccccc2c1O
inactive: NCI-H23 lung 56.6% | NCI-H226 lung 102% | NCI-H322M lung 103% | HOP-62 NSCLC 95.2% | NCI-H460 lung 97.5% | HOP-92 NSCLC 90.1% | NCI-H522 lung 74.7% | A549/ATCC NSCLC 87.1% | 786-0 renal 98% | COLO 205 colon 75.1%

C[C@@]1(CO)[C@H](O)CC[C@@]2(C)[C@H]1CC[C@H]1C[C@@H]3C[C@@]12CC[C@@]3(O)COC(=O)CN
active: A549/ATCC NSCLC 3.43%
inactive: NCI-H23 lung 21.5% | NCI-H226 lung 62% | NCI-H322M lung 78.1% | HOP-62 NSCLC 37.6% | NCI-H460 lung 12% | HOP-92 NSCLC 45.4% | NCI-H522 lung 49% | 786-0 renal 14.9% | COLO 205 colon 47%

CN1CCC(c2ccccc2)(c2ccccc2)C(=O)C1
inactive: NCI-H23 lung 80.1% | NCI-H226 lung 67.7% | NCI-H322M lung 87.6% | HOP-62 NSCLC 107% | NCI-H460 lung 98% | HOP-92 NSCLC 89% | NCI-H522 lung 75.4% | A549/ATCC NSCLC 79.7% | 786-0 renal 86.7% | COLO 205 colon 98.4%

CC(/C=N/NC(N)=S)Cc1ccc(C(C)C)cc1 (stereo not given)
inactive: NCI-H23 lung 51% | NCI-H226 lung 66.6% | NCI-H322M lung 104% | HOP-62 NSCLC 89.1% | NCI-H460 lung 82.8% | HOP-92 NSCLC 69.9% | A549/ATCC NSCLC 89.5% | 786-0 renal 51% | COLO 205 colon 68%
active: NCI-H522 lung -26.6%

COC(=O)Nc1nc2ccc(C3(c4ccc(F)cc4)OCCO3)cc2[nH]1
inactive: NCI-H23 lung 47.4% | NCI-H226 lung 63.9% | NCI-H322M lung 51.7% | HOP-62 NSCLC 35.8% | NCI-H460 lung 10.4% | HOP-92 NSCLC 41.1% | A549/ATCC NSCLC 21.7% | 786-0 renal 51%
active: NCI-H522 lung -37.2% | COLO 205 colon 0.171%

CCOc1cc(F)c([N+](=O)[O-])cc1[N+](=O)[O-]
inactive: NCI-H23 lung 38.9% | NCI-H226 lung 95.3% | NCI-H322M lung 103% | HOP-62 NSCLC 93.8% | NCI-H460 lung 106% | HOP-92 NSCLC 72.1% | A549/ATCC NSCLC 90.9% | 786-0 renal 59.9%
active: NCI-H522 lung -55.7% | COLO 205 colon -48.4%
